Test systems include INSRR; INSR; IRAK1; IRAK3; IRAK4; ITK; KIT-autoinhibited; KIT; LATS1; LATS2.
What all share (settings): concentration: 1 μM, replicates: in singlicate; n = 1
A further test has as its system T1, IKK-alpha.
T1 construct: gene CHUK

A further test deals with T2, IKK-beta.
T2 construct: gene IKBKB

A further test deals with T3, IKK-epsilon.
T3 construct: gene IKBKE

Test [1] relates to JAK1(JH1domain-catalytic).
Test [2] concerns JAK1(JH2domain-pseudokinase).
Test [3] concerns JAK2(JH1domain-catalytic).
For test [4], the system named is JAK3(JH1domain-catalytic).
A further test relates to T4, JNK1.
T4 construct: gene MAPK8

In a further test the test system is T5, JNK2.
T5 construct: gene MAPK9

For the next test, the system named is T6, JNK3.
T6 construct: gene MAPK10

Structures are written as SMILES.
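Further: KINOMEscan kinase panel screen.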

On to `O=C(O)C(F)(F)F.O=C(O)C(F)(F)F.O=c1[nH]ccc2nc(N[C@@H]3CCCNC3)nc(Nc3ccc(S(=O)(=O)N4CCOCC4)cc3)c12` [GSK2177277], for which the “%Inh” value in the test on IKK-alpha is on record as 100%; with IKK-beta, 98.1%; in the test on IKK-epsilon it was 75%; with INSRR it was 99.2%; in the test with INSR, 97.6%; with IRAK1, 99.6%. The “%Inh” value in the test on IRAK3 turned out to be 22%; in the test with IRAK4, 83%; in the test with ITK it was 86%; in test [1] it was 99%; in test [2], 82%; in test [3], 98.7%. In addition, the “%Inh” value in [4] came to 99.3%; with JNK1 it was 99.4%; with JNK2 it was 93.4%; in the test on JNK3, 98.6%; with KIT-autoinhibited it was 70%; with KIT, 99.8%. Moreover, the “%Inh” value in the test on LATS1 is 92.6%; in the test on LATS2 it was 96.9%.

On to `CCn1c(-c2nonc2N)nc2c(C#CC(C)(C)O)nc(OC[C@H](N)c3ccccc3)cc21` [GSK943949], for which the “%Inh” value in the test with IKK-alpha is on record as 0%; with IKK-beta it was 0%; with IKK-epsilon, 13%; with INSRR, 0%; with INSR, 0%; in the test with IRAK1, 0%. Further, the “%Inh” value in the test on IRAK3 amounted to 0%; in the test with IRAK4, 8%; with ITK it was 0%; in test [1], 19%; in test [2], 0%; in [3], 8%. Moreover, the “%Inh” value in test [4] came to 4%; in the test on JNK1, 0%; in the test on JNK2, 0%; in the test with JNK3, 0%; in the test on KIT-autoinhibited, 4%; in the test with KIT it was 0%. The “%Inh” value in the test with LATS1 worked out at 59%; with LATS2, 100%.

As to `Nc1ncnc2c1nc(-c1ccccc1)n2-c1ccccc1` [SKF-97293], the “%Inh” value is 50% in the test with IKK-alpha; 44% in the test with IKK-beta; 12% in the test with IKK-epsilon; 16% in the test with INSRR; 7% in the test on INSR; 39% in the test with IRAK1. Further, the “%Inh” value in the test with IRAK3 is recorded as 40%; with IRAK4, 10%; in the test on ITK, 8%; in [1] it was 0%; in [2], 6%; in [3], 62%. In addition, the “%Inh” value was 7% in test [4]; 11% with JNK1; 17% in the test on JNK2; 0% in the test on JNK3; 11% in the test with KIT-autoinhibited; 0% in the test on KIT. For the same compound, the “%Inh” value with LATS1 was 35%; with LATS2, 0%.

Consider `O=C(Nc1cccc(Oc2ccc3nc(NC(=O)C4CC4)cn3n2)c1)c1ccccc1C(F)(F)F`, for which the “%Inh” value in the test on IKK-alpha, in the test with IKK-beta, in the test with IKK-epsilon, with INSRR, in the test with INSR and in the test on IRAK1 was 0% in each case. Also, the “%Inh” value is recorded as 5% in the test on IRAK3; 0% with IRAK4; 0% with ITK; 8% in [1]; 7% in [2]; 43% in test [3]. Further, the “%Inh” value was 29% in [4]; 0% with JNK1; 0% in the test with JNK2; 0% in the test with JNK3; 91.5% with KIT-autoinhibited; 100% in the test with KIT. Further, the “%Inh” value in the test with LATS1 and in the test with LATS2 was 0% in each case.

Consider `CN(c1ccc(NC(=O)Nc2cc(C(F)(F)F)ccc2F)cc1)c1ccnc(Nc2ccc(S(N)(=O)=O)cc2)n1` [GW809893], for which the “%Inh” value in the test with IKK-alpha turned out to be 82%; in the test with IKK-beta, 44%; in the test on IKK-epsilon, 7%; in the test with INSRR it was 13%; in the test with INSR, 15%; in the test on IRAK1, 49%. The “%Inh” value is reported as 51% in the test with IRAK3; 6% in the test on IRAK4; 59% in the test with ITK; 95.3% in test [1]; 16% in test [2]; 94.7% in [3]. The “%Inh” value in test [4] was determined as 51%; with JNK1, 8%; in the test with JNK2, 51%; in the test with JNK3, 0%; in the test on KIT-autoinhibited it was 16%; with KIT it was 99.5%. Besides, the “%Inh” value in the test on LATS1 and in the test on LATS2 was 0% in each case.

Take `Cl.c1ccc(-c2ccc3c(Nc4ccc5[nH]ccc5c4)ccnc3c2)nc1` [GW440138]: the “%Inh” value turned out to be 17% in the test with IKK-alpha; 8% with IKK-beta; 19% in the test with IKK-epsilon; 0% in the test with INSRR; 0% in the test on INSR; 28% in the test with IRAK1. Also, the “%Inh” value in the test with IRAK3 amounted to 0%; in the test on IRAK4, 3%; in the test with ITK it was 0%; in test [1], 12%; in test [2], 0%; in test [3], 24%. In addition, the “%Inh” value in test [4] is reported as 0%; with JNK1, 0%; with JNK2, 7%; in the test on JNK3, 2%; in the test on KIT-autoinhibited, 1%; with KIT it was 100%. Moreover, the “%Inh” value in the test on LATS1 is recorded as 0%; with LATS2, 17%.

In the case of `COc1ccc(CNC(=O)NC2CCN(c3ccnc(Nc4ccc(F)cc4)n3)CC2)cc1` [GSK1379788], the “%Inh” value in the test with IKK-alpha is on record as 1%; in the test on IKK-beta, 0%; in the test with IKK-epsilon, 11%; with INSRR, 0%; with INSR, 0%; in the test with IRAK1 it was 17%. Moreover, the “%Inh” value with IRAK3 is 24%; with IRAK4, 0%; in the test with ITK, 0%; in test [1] it was 11%; in test [2], 0%; in test [3], 9%. Besides, the “%Inh” value in [4] is 0%; in the test with JNK1, 11%; in the test on JNK2, 5%; in the test on JNK3 it was 0%; with KIT-autoinhibited, 0%; in the test with KIT, 19%. Also, the “%Inh” value is listed as 7% with LATS1 and 8% with LATS2.

Regarding `Nc1ncc(-c2ccc3nccc(-c4ccncc4)c3c2)cc1S(=O)(=O)N1CCOCC1` [GSK1627798], the “%Inh” value is reported as 21% with IKK-alpha; 9% in the test with IKK-beta; 11% in the test with IKK-epsilon; 15% in the test with INSRR; 35% in the test on INSR; 31% in the test with IRAK1. The “%Inh” value in the test on IRAK3 came out at 73%; with IRAK4, 16%; in the test on ITK, 11%; in test [1], 3%; in test [2] it was 0%; in test [3] it was 0%. In addition, the “%Inh” value in [4] came to 0%; with JNK1, 26%; in the test on JNK2, 19%; with JNK3, 10%; in the test with KIT-autoinhibited, 0%; in the test on KIT, 16%. In addition, the “%Inh” value in the test with LATS1 and with LATS2 was 0% in each case.

On to `O=C(Nc1cccc(-c2nn3ccccc3c2-c2ccnc(Nc3cccc(F)c3)n2)c1)c1c(F)ccc(F)c1Cl` [GSK357952], for which the “%Inh” value in the test on IKK-alpha amounted to 0%; in the test on IKK-beta it was 0%; with IKK-epsilon, 65%; in the test on INSRR, 19%; in the test with INSR, 8%; in the test on IRAK1, 83%. Also, the “%Inh” value in the test on IRAK3 was 0%; in the test on IRAK4, 84%; in the test on ITK, 12%; in [1], 0%; in [2] it was 0%; in test [3] it was 25%. Moreover, the “%Inh” value is 0% in [4]; 11% in the test with JNK1; 23% with JNK2; 19% in the test on JNK3; 0% in the test on KIT-autoinhibited; 98.2% with KIT. The “%Inh” value in the test with LATS1 stood at 0%; with LATS2, 49%.

Source of the values: paper PMC5540273 (PLoS ONE, 2017).
